This is part of a sample that, as a whole, favours compounds with a hit. Of some 83,000 tested, about 20% had one in any assay.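 Step 1: grow cells in 96-well plates. Step 2: add test compound at a single concentration. Step 3: incubate 48 h. Step 4: record percent growth.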 Active and inactive are the calls of the source. Rule for the calls: active = growth percent below 10; inactive = the rest.
How the values were obtained:
Assay in all cases: NCI-60 one-dose screen, 48 h (100 = growth as untreated, 0 = no growth, -100 = all killed)
Conditions in all cases: 10 µM unless noted
NCI-H23 lung = system: NCI-H23 lung
NCI-H226 lung = system: NCI-H226 lung
NCI-H322M lung = system: NCI-H322M lung
HOP-62 NSCLC = system: HOP-62 NSCLC
NCI-H460 lung = system: NCI-H460 lung
HOP-92 NSCLC = system: HOP-92 NSCLC
NCI-H522 lung = system: NCI-H522 lung
A549/ATCC NSCLC = system: A549/ATCC NSCLC
786-0 renal = system: 786-0 renal
COLO 205 colon = system: COLO 205 colon
DU-145 prostate = system: DU-145 prostate
K-562 leukemia = system: K-562 leukemia
MALME-3M melanoma = system: MALME-3M melanoma
MDA-MB-231 breast = system: MDA-MB-231 breast
RXF 393 renal = system: RXF 393 renal
SF-268 CNS = system: SF-268 CNS
SF-295 CNS = system: SF-295 CNS
SF-539 CNS = system: SF-539 CNS
UACC-257 melanoma = system: UACC-257 melanoma
M14 melanoma = system: M14 melanoma

Measured: growth

CC[C@H](C)[C@H](NC(=O)c1nccn1C)C(=O)N(C)[C@H](C[C@@H](OC(C)=O)c1nc(C(=O)N[C@@H](Cc2ccccc2)C[C@H](C)C(=O)OC)cs1)C(C)C
inactive: NCI-H23 lung 29.8% | NCI-H226 lung 37.1% | NCI-H322M lung 43.9% | HOP-62 NSCLC 16.6% | HOP-92 NSCLC 29.9% | A549/ATCC NSCLC 25.2% | 786-0 renal 30.8% | MALME-3M melanoma 71.6% | SF-268 CNS 25.6% | UACC-257 melanoma 54.2%
active: NCI-H460 lung 9.82% | NCI-H522 lung -26.7% | COLO 205 colon -12.8% | DU-145 prostate 4.69% | K-562 leukemia 6.34% | MDA-MB-231 breast -5.75% | RXF 393 renal -0.416% | SF-295 CNS 4.7% | SF-539 CNS -31.7% | M14 melanoma 3.12%

CC[C@H](C)[C@H](NC(=O)c1cccn1C)C(=O)N(C)[C@H](C[C@@H](OC(C)=O)c1nc(C(=O)N[C@@H](Cc2ccccc2)C[C@H](C)C(=O)OC)cs1)C(C)C
active: NCI-H226 lung 7.57% | NCI-H460 lung 6.58% | NCI-H522 lung -19.3% | COLO 205 colon -69.7% | DU-145 prostate 5.31% | K-562 leukemia 6.81% | MDA-MB-231 breast -13.7% | RXF 393 renal 3.6% | SF-295 CNS 7.85% | SF-539 CNS -12.7% | M14 melanoma -0.428%
inactive: NCI-H23 lung 22.8% | NCI-H322M lung 37.6% | HOP-62 NSCLC 10.1% | HOP-92 NSCLC 22.4% | A549/ATCC NSCLC 14.4% | 786-0 renal 12.7% | MALME-3M melanoma 73.6% | SF-268 CNS 19.1% | UACC-257 melanoma 51.8%

O=C1C(=Cc2cn(Cc3ccccc3)c3ccccc23)C(=O)N(Cc2ccccc2)C(=O)N1Cc1ccccc1
inactive: NCI-H23 lung 87.8% | NCI-H322M lung 105% | HOP-62 NSCLC 85.5% | NCI-H460 lung 36% | HOP-92 NSCLC 90.9% | NCI-H522 lung 87.6% | A549/ATCC NSCLC 80.1% | 786-0 renal 93.3% | COLO 205 colon 26.4% | DU-145 prostate 110% | K-562 leukemia 81.5% | MALME-3M melanoma 105% | MDA-MB-231 breast 89.3% | RXF 393 renal 57.6% | SF-268 CNS 87.5% | SF-295 CNS 34.4% | SF-539 CNS 83.5% | UACC-257 melanoma 52.9% | M14 melanoma 104%
active: NCI-H226 lung -49.4%

O=C(CC1(O)C(=O)Nc2ccc(Cl)cc21)c1ccc(C(=O)NCC2CCC3(CC2)OOC2(CCCCC2)OO3)cc1 (stereo not given)
active: HOP-62 NSCLC -55.4% | NCI-H460 lung -55.4% | HOP-92 NSCLC -70.3% | NCI-H522 lung -1.69% | A549/ATCC NSCLC -55.4% | 786-0 renal -65.6% | COLO 205 colon 1.29% | DU-145 prostate -60.1% | K-562 leukemia -56.9% | MALME-3M melanoma -51.5% | SF-539 CNS -52.5%
inactive: NCI-H23 lung 32.1% | NCI-H226 lung 53.3% | NCI-H322M lung 77.7% | MDA-MB-231 breast 16.8% | RXF 393 renal 18.5% | SF-268 CNS 32.9% | SF-295 CNS 37.6% | UACC-257 melanoma 37.8% | M14 melanoma 52%

COc1ccc2c(c1)c(-c1nc(-c3c[nH]c4ncccc34)cs1)cn2CCCCN1CCCCC1
active: NCI-H23 lung 1.32% | NCI-H322M lung -20.2% | HOP-62 NSCLC -75.5% | NCI-H460 lung -69.8% | NCI-H522 lung -68.8% | A549/ATCC NSCLC -65.9% | 786-0 renal -90% | COLO 205 colon -76.2% | DU-145 prostate -14.6% | K-562 leukemia -73.7% | MALME-3M melanoma -76.1% | MDA-MB-231 breast -75.9% | RXF 393 renal -85.8% | SF-268 CNS -50.9% | SF-295 CNS -64.9% | SF-539 CNS -80.9% | UACC-257 melanoma -82.3% | M14 melanoma -88%
inactive: NCI-H226 lung 39.6% | HOP-92 NSCLC 20.5%

O=C1C2CCC1C(N1CCCC1)CC2 (stereo not given)
inactive: NCI-H23 lung 105% | NCI-H226 lung 95.9% | NCI-H322M lung 92.5% | HOP-62 NSCLC 101% | NCI-H460 lung 103% | HOP-92 NSCLC 85.5% | NCI-H522 lung 94.9% | A549/ATCC NSCLC 97.8% | 786-0 renal 98.4% | COLO 205 colon 107% | DU-145 prostate 107% | K-562 leukemia 98.8% | MALME-3M melanoma 94.7% | MDA-MB-231 breast 110% | RXF 393 renal 104% | SF-268 CNS 102% | SF-295 CNS 95.5% | SF-539 CNS 95% | UACC-257 melanoma 93% | M14 melanoma 101%

O=[N+]([O-])CC(c1ccccc1Cl)c1c(-c2ccccc2)[nH]c2ccccc12 (stereo not given)
active: NCI-H522 lung -10.9%
inactive: NCI-H23 lung 53.8% | NCI-H226 lung 30.9% | NCI-H322M lung 42.7% | HOP-62 NSCLC 30.3% | NCI-H460 lung 22.9% | HOP-92 NSCLC 36.1% | A549/ATCC NSCLC 31.5% | 786-0 renal 25.2% | COLO 205 colon 15% | DU-145 prostate 43.7% | K-562 leukemia 12.4% | MALME-3M melanoma 42.1% | MDA-MB-231 breast 46.2% | RXF 393 renal 27.8% | SF-268 CNS 50.1% | SF-295 CNS 24.3% | SF-539 CNS 27.2% | UACC-257 melanoma 48.9% | M14 melanoma 21.3%

Source: PubChem BioAssay (NCI)
